Drawing on PubChem BioAssay (NCI), this text covers growth for 15 molecules.

The panel holds about 83,000 compounds, 20% with a hit somewhere; the sample as a whole holds those more often.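 A percent growth of 40 corresponds to 60% growth inhibition; 0 means no net growth; -100 means all cells died. Active threshold: below 10.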 A number with no mark means an inactive call. Calls of active or inactive are those of the source.

Holding throughout (assay): NCI-60 one-dose screen, 48 h (100 = growth as untreated, 0 = no growth, -100 = all killed)
Common to all, as to details: 10 µM unless noted

The test system of assay [1] is T-47D breast.
In assay [2] the test system is BT-549 breast.
Assay [3] deals with MDA-MB-435 melanoma.
Assay [4] has as its system SW-620 colon.
Assay [5] has as its system MCF7 breast.
Assay [6] deals with HCT-116 colon.
Assay [7] relates to HCC-2998 colon.
Assay [8] deals with KM12 colon.

For `COC(=O)[C@]12CC[C@@H](C(C)=O)[C@@H]1[C@H]1CC[C@@H]3[C@@]4(C)C/C(=C/c5cccnc5)C(=O)C(C)(C)[C@@H]4CC[C@@]3(C)[C@]1(C)CC2`, the growth in assay [1] is 24.4%; in assay [2], 46%; in assay [3], 72.6%; in assay [4], 25.3%; in assay [5] it was 19.2%; in assay [6], 3.92% (active). Besides, the growth in assay [7] is 75.8%; in assay [8], 60.5%.

In the case of `Cc1ccc(Nc2c(C(N)=O)cnc3ccc(S(=O)(=O)Nc4cc(C)on4)cc23)cc1`, the growth is 92.7% in assay [1]; 105% in assay [2]; 103% in assay [3]; 105% in assay [4]; 93.9% in assay [5]; 94% in assay [6]. The values for the growth in assay [7] and in assay [8] were 107% and 103%, respectively.

With `CC(C)(C)c1cc(-n2c(-c3ccc(Cl)cc3)nc3cc(C(=O)Nc4ccc(Cl)cc4)ccc32)n[nH]1`, the growth was 25.2% in assay [1]; 58.7% in assay [2]; 73.3% in assay [3]; 55.9% in assay [4]; 38.5% in assay [5]; 28.2% in assay [6]. The growth is 63.9% in assay [7] and 25.9% in assay [8].

As for `Cc1ccc2[nH]cc(-c3nc(-c4cn(C)c5ncccc45)cs3)c2c1`, the growth is 41.5% in assay [1]; 82.9% in assay [2]; 79.3% in assay [3]; 109% in assay [4]; 55.1% in assay [5]; 74.9% in assay [6]. The figures for the growth in assay [7] and in assay [8] were 88.8% and 77.9%, respectively.

Take `Cc1cc2nc3c4cc(Cl)ccc4n(CCN(C)C)c3nc2cc1C`: the growth in assay [1] is 30.5%; in assay [2], 53.6%; in assay [3], 1.97% (active); in assay [4] it was -21.9% (active); in assay [5] it was -37.9% (active); in assay [6] it was -12.7% (active). In addition, the growth in assay [7] is -23.7% (active); in assay [8] it was 19.1%.

Consider `COc1ccc(C2CC(=O)c3c(nc4ccc(Cl)cc4c3N)C2)cc1` (stereo not given), for which the growth in assay [1] was 109%; in assay [2], 102%; in assay [3] it was 93.6%; in assay [4], 106%; in assay [5] it was 95.6%; in assay [6] it was 100%. For the same molecule, the growth was 111% in assay [7] and 103% in assay [8].

As to `Cc1ccc(Sc2sc(-c3ccccc3)nc2[P+](c2ccccc2)(c2ccccc2)c2ccccc2)cc1`, the growth in assay [1] was -9.83% (active); in assay [2] it was -15.4% (active); in assay [3] it was -16.3% (active); in assay [4], 8.24% (active); in assay [5] it was -4.53% (active); in assay [6], -14.3% (active). Moreover, the growth is -11.2% (active) in assay [7] and -37.6% (active) in assay [8].

With `Nc1c(C(=O)Nc2cccc(Cl)c2)sc2ncc(Cl)cc12`, the growth in assay [1] was 49.6%; in assay [2], 68.8%; in assay [3], 77.5%; in assay [4] it was 66.6%; in assay [5] it was 84%; in assay [6] it was 19.6%. The growth in assay [7] is 78.2%; in assay [8], 63.3%.

As for `COc1ccc2c(c1)c(-c1nc(-c3c[nH]c4ncccc34)cs1)cn2C`, the growth in assay [1] was 41.4%; in assay [2], 72.8%; in assay [3], 69.6%; in assay [4] it was 83.3%; in assay [5] it was 14.9%; in assay [6] it was 56.7%. Also, the growth in assay [7] was 83.1%; in assay [8] it was 24%.

With `COc1cc(-c2cc(-c3nc4cc(Cl)c(Cl)cc4[nH]3)[nH]n2)cc(OC)c1OC`, the growth in assay [1] was -10.8% (active); in assay [2], 35.3%; in assay [3], 66.1%; in assay [4] it was 82.7%; in assay [5], 47.6%; in assay [6], 52.6%. Besides, the figures for the growth in assay [7] and in assay [8] were 92.3% and 51.5%, respectively.

Consider `Cc1cc(Cl)c2c(N(C)C)cccc2n1`, for which the growth is 94.7% in assay [1]; 98.3% in assay [2]; 106% in assay [3]; 88.7% in assay [4]; 79.3% in assay [5]; 92.3% in assay [6]. In addition, the growth was 97.1% in assay [7] and 109% in assay [8].

With `O=C1/C(=C\C(Cl)=C/c2ccc([N+](=O)[O-])cc2)SC(=S)N1CCc1ccc(O)cc1`, the growth in assay [1] was -36.4% (active); in assay [2], -51.8% (active); in assay [3] it was -1.96% (active); in assay [4], -30.1% (active); in assay [5], -73.4% (active); in assay [6] it was -77.2% (active). Further, the figures for the growth in assay [7] and in assay [8] were -92.3% (active) and -50.5% (active), respectively.

For `Nc1nc2c3ccncc3cc(-c3cccc(Cl)c3)c2c2cnccc12`, the growth was 32% in assay [1]; 37% in assay [2]; 66.8% in assay [3]; 36.5% in assay [4]; 33.4% in assay [5]; 5.95% (active) in assay [6]. In addition, the growth in assay [7] was 74.9%; in assay [8] it was 46.2%.

In the case of `O=S(=O)(NCCNc1cc(-c2cn(-c3ccccc3)nc2-c2cccc(O)c2)ccn1)c1ccc(C(F)(F)F)cc1`, the growth was 18.3% in assay [1]; 65.2% in assay [2]; 42.4% in assay [3]; 64.8% in assay [4]; 25.9% in assay [5]; 28.4% in assay [6]. The figures for the growth in assay [7] and in assay [8] were 8.21% (active) and 46.5%, respectively.

As for `CC(=O)OC[C@]12CC[C@@H](/C(C)=N/O)[C@@H]1[C@H]1CC[C@@H]3[C@@]4(C)CCCNC(C)(C)[C@@H]4CC[C@@]3(C)[C@]1(C)CC2`, the growth was 47.7% in assay [1]; 66.2% in assay [2]; 81.8% in assay [3]; 80.3% in assay [4]; 57.4% in assay [5]; 46.5% in assay [6]. The figures for the growth in assay [7] and in assay [8] were 95.2% and 76.4%, respectively.
